Hits are enriched below; roughly 4% of the tested compounds scored in any of these assays.
Mtb betalactam: beta-lactam sensitization of Mtb H37Rv | M. tuberculosis H37Rv growth with meropenem, percent inhibition | inhibition, % at 25 µM | 330,000 compounds, 0.27% hits; call rule not given here;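 further: growth measured after seven days incubation then overnight dye step; 0% = bacteria only wells and 100% = bacteria with antibiotic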
GDH-TPI inh: GDH-TPI coupled enzyme inhibition counter-screen. AID 588335. inhibition, % at 4.8 µM. 360,000 compounds, 1.2% hits. GDH-TPI coupled enzyme counterscreen, NADH absorbance; in the data active means inhibition above about 30%;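 further: 0% = DMSO wells and 100% = wells lacking the enzyme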
Mtb FBA inh: inhibitors of M. tuberculosis fructose-bisphosphate aldolase | P9WQA3 | purified M. tuberculosis FBA, fluorescence read-out | inhibition, % at 1 µM | 360,000 compounds, 2.3% hits; in the data active means inhibition above about 27%;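 further: 0% = vehicle and 100% = reference inhibitor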
Target sequence (P9WQA3 whole entry, looked up): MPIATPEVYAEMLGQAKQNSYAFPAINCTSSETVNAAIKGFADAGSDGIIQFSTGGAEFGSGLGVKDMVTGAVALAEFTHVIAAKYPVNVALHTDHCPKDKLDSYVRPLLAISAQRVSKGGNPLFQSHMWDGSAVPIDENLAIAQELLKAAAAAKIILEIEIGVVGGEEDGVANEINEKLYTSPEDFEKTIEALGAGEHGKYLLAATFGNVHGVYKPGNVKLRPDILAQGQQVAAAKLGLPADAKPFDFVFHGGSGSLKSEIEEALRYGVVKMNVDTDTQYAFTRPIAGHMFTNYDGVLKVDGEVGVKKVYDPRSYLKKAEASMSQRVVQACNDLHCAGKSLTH
Rv3671c protease: inhibitors of M. tuberculosis serine protease Rv3671c. 320,000 compounds, 0.048% hits. inhibition, % at 5.96 µM. P9WHR9; in the data active means inhibition above about 38%;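 further: extracellular domain of Rv3671c used as enzyme; 0% = enzyme with DMSO and 100% = no enzyme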
RecA intein inh: Mtb RecA intein splicing inhibition | P9WHJ3 | cell-free RecA intein splicing, fluorescence | inhibition, % (concentration not given with the values) | 290,000 compounds, 0.75% hits | AID 2221; in the data active means inhibition above about 30%; inconclusive means no clear call, values can overlap the other calls;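 further: 0% = vehicle wells and 100% = reference inhibitor control wells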
UGM FP inh: blocks M. tuberculosis UGM enzyme; purified UGM, fluorescence polarization probe displacement; inhibition, % at 10 µM; 320,000 compounds, 0.06% hits; AID 504406; in the data active means inhibition above about 10%, passing the limit was not always enough; inconclusive means no clear call, values can overlap the other calls
An asterisk follows results filed as active; u = inconclusive; x = not tested or not shown; + = active, no number.

SMILES | Mtb betalactam | GDH-TPI inh | Mtb FBA inh | Rv3671c protease | RecA intein inh | UGM FP inh
O=C(COC(=O)/C=C/c1cccc(Br)c1)NC1CCCC1 | 10 | 8 | 6 | 6 | x | 1
Cc1ccc(Cn2c(=N)c(C#N)cc3c(=O)n4cccc(C)c4nc32)cc1 | -4 | x | x | -13 | -8 | 1
COc1cc(/C=N/NC(=O)c2cccnc2)cc(Br)c1O | 4 | 44* | 2 | -3 | -2 | 1
O=C(CC1S/C(=N/N=C/c2ccco2)NC1=O)Nc1cccc(Cl)c1Cl (stereo unspecified) | -1 | 42* | 0 | -30 | 2 | -2
O=C(NCC1CCOCC1)c1ccc(-c2ccc(F)c(F)c2)c2ccoc12 | x | -7 | 6 | x | x | x
COc1ccc(OC)c(/C=N/NC(=O)c2cc3c(OC)cccc3[nH]2)c1 | 37 | 61* | 6 | -24 | -2 | 4
COc1ccc(CCN(C)C(=O)C2CCN(C(=O)Nc3ccccc3)CC2)cc1OC | 3 | 1 | 6 | -2 | 1 | 6
CC(C)CC(=O)/C(=C\c1ccc(Cl)cc1Cl)n1cncn1 | x | 8 | 0 | x | 44* | x
O=C(NNC1=Nc2ccccc2SC1)c1ccc(Cl)cc1 | 96 | 38* | -1 | 5 | 0 | -1
Oc1c(Br)cc(/C=N/n2c(-c3ccccc3)n[nH]c2=S)c(O)c1Br | -6 | 36* | 4 | x | -2 | 0
COc1ccc2c(c1)oc(=O)c1cc(OC)ccc12 | 1 | -1 | 138* | -30 | -3 | 2
COC(=O)N(C)c1nc2ccccc2s1 | -11 | 11 | 0 | 4 | 2 | 4
CC1(c2ccc(OC(F)F)cc2)NC(=O)N(CC(=O)Nc2ccc(N3CCCCC3)cc2)C1=O (stereo unspecified) | -4 | 13 | -2 | 3 | -3 | 1
Cc1ccc(CNC(=O)CCn2cc(-c3ccc(C)cc3)nc2CCN)cc1 | -7 | 7 | 4 | 1 | x | -1
Cc1coc2cc3oc(=O)c4c(c3cc12)CCC4 | 2 | x | x | 0 | -1 | 1
Cn1c(=O)c2cc(NC(=O)NCc3ccccc3)ccc2n1Cc1ccc(Cl)cc1 | x | -7 | 123* | x | x | x
COc1ccc(OC)c(C(=O)NC(CC(N)=O)c2ccc(N3CCC(Cc4ccccc4)CC3)c([N+](=O)[O-])c2)c1 (stereo unspecified) | 4 | 15 | 1 | 6 | 7 | -1
O=c1[nH]c(=S)n(C2CCCCC2)c(O)c1C=NCCN1CCOCC1 | 11 | 45* | -7 | 0 | -1 | 1
OCCN1CCN(c2ncnc3c2sc2nc(N4CCOCC4)c4c(c23)CCC4)CC1 | 4 | 44* | 20 | -10 | -1 | 3
COc1ccc(/C=N/NC(=O)c2ccc3ccccc3c2)cc1OS(=O)(=O)c1ccc(NC(C)=O)cc1 | 16 | 36* | 1 | -267 | 0 | 0
CN(C(=O)CN1CCCCCC1)c1c(N)n(Cc2ccccc2)c(=O)[nH]c1=O | 0 | -8 | 3 | 3 | x | -7
COCCN1C(=O)C(=O)/C(=C(/O)c2cccc(OC)c2)C1c1ccco1 (stereo unspecified) | 0 | 35* | -3 | 5 | 4 | -1
CCOC(=O)c1nn(-c2cccc(Cl)c2)c2nc(CC(C)C)c(C#N)c(=O)n12 | -17 | 0 | 5 | 4 | -1 | 0
COc1cc(C=Cc2nnc3c4ccccc4cnn23)cc(OC)c1OC | x | 55* | -1 | x | x | x
CCC/C=N/Nc1nnc(Cc2ccc(OC)c(OC)c2)c(=O)[nH]1 | -4 | 2 | 1 | -15 | -2 | 2
SMILES | Mtb betalactam | GDH-TPI inh | Mtb FBA inh | Rv3671c protease | RecA intein inh | UGM FP inh
Cc1ccc(C)c(-c2nc3ccc(N)cc3[nH]2)c1 | -2 | -2 | 189* | -17 | 1 | 0
COc1cc(/C=C2\SC(=O)NC2=O)ccc1Oc1cnccn1 | 1 | 36* | -2 | -3 | -1 | -4
COc1ccc(CNC(=O)CC23CC4CC(CC(C4)C2)C3)cc1 | -1 | 0 | 6 | -13 | 2 | 0
O=C1CCC(C(=O)N2CCCCO2)CN1Cc1cccc(F)c1 (stereo unspecified) | 3 | 6 | -6 | 0 | 1 | 1
c1cnn(-c2cncc(-n3cccn3)n2)c1 | -7 | 32* | 16 | 4 | -1 | 0
Cn1c(=O)c2c(nc(SCCN3CCCCC3)n2Cc2ccccc2)n(C)c1=O | 2 | -3 | -1 | -10 | 1 | 0
O=C(Nc1ccc(C(=O)O)cc1)/C(=C\C=C\c1ccccc1)NC(=O)c1ccccc1Br | 8 | 52* | -3 | -9 | 2 | 1
COc1ccc2cc3c(N)nn(C(=O)c4ccccc4Cl)c3nc2c1 | 44 | 36* | -5 | -17 | 0 | 1
Cc1cc(C(=O)N/N=C/c2c(C)[nH]n(-c3ccccc3)c2=O)n[nH]1 | 2 | 15 | 3 | -13 | 55* | 0
COc1cccc(-c2cc(NC(C)=O)c3ncc(-c4ccc(OC)c(OC)c4)n3c2)c1 | x | 10 | 1 | x | x | x
CC1CCC/C(=C\c2ccc(O)cc2)C1=O (stereo unspecified) | 3 | 32* | 0 | -2 | 2 | 1
Nn1cnnc1N/N=C/c1ccc(F)cc1 | 53 | 9 | -5 | -23 | 0 | -1
Cc1cc(NS(=O)(=O)c2ccc(NC(=O)c3ccco3)cc2)nc(C)n1 | -4 | 6 | -1 | -5 | -1 | 5
CCOC(=O)c1csc(NC(=O)c2cc3ccccc3o2)n1 | 3 | 43* | -1 | -37 | x | -1
COC(=O)Cc1c(C)c2cc(Cl)c(OC(=O)c3ccco3)cc2oc1=O | 19 | 2 | + | 4 | -179 | 4
Cc1ccc2c(c1)c1ncnc(N3CCN(c4ccccc4)CC3)c1n2C | -4 | 3 | 11 | 1 | x | -1
CC(=O)c1ccc(N2CCN(C(=O)CCCc3nc4ccccc4s3)CC2)cc1 | 5 | 32* | 1 | 3 | x | -1
O=C(CSc1nnc(NC(=O)C2CCC2)s1)Nc1ccccc1F | 0 | -3 | 1 | -11 | -1 | 1
Cc1cccc(-n2c3nc(=O)[nH]c(=O)c-3cc3c(C)nn(-c4ccccc4)c32)c1C | 1 | 12 | + | 1 | -5 | 1
Nc1nc(N)c2[nH]c(-c3ccccc3)nc2n1 | -7 | 11 | + | x | -2 | 2
CCOC(=O)C1CCCN(C(=O)Cn2nc(C)n3c(cc4c(OC)cccc43)c2=O)C1 (stereo unspecified) | u | 9 | 193* | 2 | 2 | -1
O=C(O)CCN1C(=O)/C(=C\c2cccc(OCC(=O)Nc3ccc(Cl)cc3)c2)SC1=S | -4 | 8 | -13 | -23 | 13 | -2
COc1ccc(/C=N/Nc2cc(OC)ncn2)cc1 | 2 | 31* | -2 | 3 | -5 | 2
O=[N+]([O-])c1ccc2[nH]c(O)c(N=NC3CCS(=O)(=O)C3)c2c1 (stereo unspecified) | 5 | 59* | -3 | 8 | -2 | 0

From PubChem
